The record followed here is PubChem BioAssay AID493185 (National Center for Advancing Translational Sciences (NCATS), 2011).

Calls of active or inactive are those of the source. Where a call stands in place of a potency, no number is given. Calls come from the whole dose curve; as a rule, active = well fitted activation curve with a large enough effect; inconclusive = small, poorly fitted or top-dose-only effect; inactive = no such curve, though single readings can be large or run the other way.
Potency is the fitted concentration of half-maximal effect.

This test in a line: Counterscreen for Identifying a Potential Treatment of Ataxia-Telangiectasia: Hit Validation. As to conditions: cell-free AlphaLISA/AlphaScreen artifact counterscreen, PBS only, no cells; series mostly up to 76.9 µM. In short, it runs like this:
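Without cells, compounds at up to 76.7 uM final were combined with premixed anti-pKAP1/anti-KAP1 AlphaLISA bead reagents, protease inhibitors and lysis buffer; signal read after 6 hr at 25C to flag assay-platform artifacts.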
For the compound `Cc1c(Cc2ccccc2)c(NCCCO)n2c(nc3ccccc32)c1C#N`, the Potency entry was “inactive”.

Regarding `COc1cccc(CNCc2ccc(OC)c3ccccc23)c1OC`, the Potency entry was “inactive”. In the case of `Brc1c(C[n+]2ccccc2)nc2ccccn12`, the Potency entry was “inactive”. `O=C(COc1ccccc1Cl)NCCCNC(=O)c1cnccn1`: the Potency entry was “inactive”. For the compound `N#Cc1c2c(c(-n3cnc4ccccc43)n3c1nc1ccccc13)CCC2`, the Potency result is “inactive”.

On to `O=C(c1ccc(F)cc1)N1CCC(c2ccccc2)C1` (stereo not given), for which the Potency entry was “inactive”. To `Cc1ccc(NC(=O)CSc2nnc([C@H](C)NC(=O)OC(C)(C)C)o2)c(C)c1` belongs “inactive”; to `Clc1cccc(CN2CCC(Cc3ccccc3)CC2)c1`, “inactive”; to `CCN(c1ccccc1)S(=O)(=O)c1ccc(Cl)c(C(=O)N(CC2CCCO2)C2CCS(=O)(=O)C2)c1` (stereo not given), “inactive”. In the case of `O=C(CCCn1nnnc1CN1CCOCC1)N1CCC(c2ccc(F)cc2)C1` (stereo not given), the Potency entry is “inactive”. Turning to `C=Cc1c(C)c2cc3[nH]c(cc4nc(cc5nc(cc1[nH]2)C(C)=C5CCC(=O)O)C(CCC(=O)O)=C4C)c(C)c3C=C`, the Potency was 29.2 µM (active). As for `O=C(Nc1cccc([N+](=O)[O-])c1)N1CCCc2ccccc21`, the Potency entry was “inactive”. For `CC1=NOC2(C1)N(C)c1ccccc1C2(C)C` (stereo not given), the Potency entry is “inactive”. With `S=c1[nH]nc(COc2ccccc2)n1/N=C/c1ccccc1Cl`, the Potency entry is “inactive”. Consider `N#Cc1c(-c2ccccc2)cc(-c2ccccc2)[nH]c1=O`, for which the Potency result is “inactive”. Turning to `COc1ccccc1[C@H]1C(c2cccc(Cl)c2)=NN(c2ccccc2)[C@@H]1CO`, the Potency is 29.2 µM (active). Consider `COc1cccc(CN2CCN(Cc3cc(OC)c(OC)cc3OC)CC2)c1`, for which the Potency entry was “inactive”. To `Cc1ccc2c(c1)C(=O)CC(O)(C(F)(F)F)O2` (stereo not given) belongs “inactive”. Consider `COc1ccc(N(C)S(=O)(=O)c2cccc(C(=O)OCC(=O)NCc3ccccc3OC)c2)cc1`, for which the Potency entry was “inactive”. As for `O=C(CN1CCN(Cc2ccccc2)CC1)Nc1ccc(Cl)cc1`, the Potency result was “inactive”. As to `OC(COC(c1ccc(F)cc1)c1ccc(F)cc1)CN1CCCC1` (stereo not given), the Potency entry was “inactive”. Under `CCOC(=O)N1CCN(C(=O)CCc2nc3sc4c(c3c(=O)[nH]2)CCCC4)CC1` stands “inactive”. As for `COc1cc(C(=O)NCCC(=O)NCCCN2CCCCC2)cc(OC)c1OC`, the Potency result was “inactive”. Consider `CCN1CCN(CC(=O)Nc2ccc(C(C)=O)cc2)CC1`, for which the Potency entry was “inactive”. With `CC(C)(C=O)C1=CC(=O)c2ccccc2C1=O`, the Potency entry is “inactive”. For `CCN(CC)c1ccc2cc(-c3nc4ccccc4[nH]3)c(=O)oc2c1`, the Potency is 4.63 µM (active). To `COc1ccc(-c2cc(C(F)(F)F)c(C#N)c(SCC(=O)O)n2)cc1OC` belongs “inactive”; to `COc1cc(CCC(C)NCc2ccccc2)ccc1O` (stereo not given), “inactive”; to `Cc1[nH]c2c(C)cccc2c1CN1CCC(CO)(Cc2ccccc2)CC1`, “inactive”.

Consider `CCCCn1c2c(c(=N)c3ccccc31)CCC2`, for which the Potency entry was “inactive”.

In the case of `Cc1ccnc(NC(=O)c2ccccc2NC(=O)c2ccccc2)c1`, the Potency result was “inactive”. Take `COc1ccc(Cl)cc1NC(=O)C[n+]1cccc(C)c1`: the Potency result is “inactive”. Turning to `O=C(N/N=C/c1ccncc1)c1ccc(COc2cccc3cccnc23)cc1`, the Potency entry was “inactive”. To `O=C1CN(C(=O)NCC(=O)N[C@H](C(=O)O)c2ccccc2)c2ccccc2N1` belongs “inactive”. To `COc1ccccc1N1CCN(C(=O)c2cc(=O)c3c(C)cc(C)cc3o2)CC1` belongs “inactive”; to `COc1ccc2c(c1)c(N=NC(N)=S)c(O)n2CC(=O)c1ccccc1`, “inactive”. On to `c1ccc(CSc2nnc(-c3ccco3)n2Cc2ccco2)cc1`, for which the Potency result is “inactive”.

For `O=C(N/N=C/c1cccc2ccccc12)c1cccnc1`, the Potency result is “inactive”. `Nc1ccc2ncccc2c1`: the Potency entry was “inactive”. In the case of `COc1ccc(C2/C=C\CN(S(=O)(=O)c3ccc4ccccc4c3)CC(=O)N2Cc2ccc(F)cc2)cc1` (stereo not given), the Potency entry was “inactive”.
